Only some compounds are listed: those with a hit (about 2.4% of all), similar ones and a draw of the others.
FEN1 inh = qHTS Assay for the Inhibitors of Human Flap endonuclease 1 (FEN1); P39748; 390,000 compounds, 0.35% hits; Potency, µM (series often up to 114 µM), usual class: inhibitors; Recombinant FEN1 flap cleavage, fluorescence, 15 min; AID 588795, 2011; further: nearly all actives have a fitted effect of over 65% in size
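FEN1 at 10 nM, compound pretreatment for 15 min (room temperature), 50 nM final substrate to initiate; endpoint reads at 0 and 15 min; DMSO-only plates used as vehicle background.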
Pol beta inh = qHTS Assay for Inhibitors of DNA Polymerase Beta; Pol beta primer extension/strand displacement, fluorescence kinetic; Potency, µM (series often up to 114 µM), actives largely listed as inhibitors; AID 485314, 2010; 340,000 compounds, 1.3% hits
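Kinetic readout of DNA synthesis with strand displacement by Pol beta. Compound and 10 nM enzyme sit 15 min at room temperature; 50 nM substrate starts the reaction, read immediately and at 10 min.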
Pol iota inh = qHTS for Inhibitors of Polymerase Iota; DNA polymerase iota (Homo sapiens), Q9UNA4; Pol iota fluorescent replication assay, 10 min; Potency, µM (top dose mostly 115 µM), most hits filed as inhibitors; 390,000 compounds, 1% hits
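Pol iota at 10 nM preincubated 15 min with compounds at room temperature; reaction started with fluorescent substrate, 50 nM final. Fluorescence read kinetically at 0 and 10 min; buffer-only wells as negative control.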
Pol kappa inh = qHTS for Inhibitors of Polymerase Kappa; DNA polymerase kappa (Homo sapiens), Q9UBT6; 400,000 compounds, 0.53% hits; purified Pol kappa, fluorescent DNA synthesis assay, 10 min; Potency, µM (highest dose often 107 µM), usual class: inhibitors
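Kinetic fluorescence screen: compound preincubated 15 min RT with 10 nM enzyme; 50 nM substrate (final) initiates; reads at 0/10 min.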
WRN inhibitor = qHTS for Inhibitors of WRN Helicase | Potency, µM (series often up to 114 µM), hits mostly inhibitors | 360,000 compounds, 0.46% hits | Bifunctional 3'-5' exonuclease/ATP-dependent helicase WRN (Homo sapiens), Q14191 | WRN helicase unwinding, fluorescent forked duplex, kinetic | AID 651768, 2012; further: nearly all actives have a fitted effect of over 55% in size
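Enzyme (20 nM final) and test compound sit together 15 min at room temperature before substrate addition. Substrate is a single-forked duplex oligonucleotide (100 nM) labelled with fluorophore and quencher, with 2 mM ATP; helicase unwinding raises red fluorescence, read kinetically.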
POLH inh = qHTS for Inhibitors of Polymerase Eta; AID 588591, 2011; Potency, µM (top dose mostly 114 µM), usual class: inhibitors; recombinant Pol eta, fluorescent DNA replication assay; 390,000 compounds, 1.2% hits; DNA polymerase eta (Homo sapiens), Q9Y253
Target sequence (Q9Y253 whole entry, looked up): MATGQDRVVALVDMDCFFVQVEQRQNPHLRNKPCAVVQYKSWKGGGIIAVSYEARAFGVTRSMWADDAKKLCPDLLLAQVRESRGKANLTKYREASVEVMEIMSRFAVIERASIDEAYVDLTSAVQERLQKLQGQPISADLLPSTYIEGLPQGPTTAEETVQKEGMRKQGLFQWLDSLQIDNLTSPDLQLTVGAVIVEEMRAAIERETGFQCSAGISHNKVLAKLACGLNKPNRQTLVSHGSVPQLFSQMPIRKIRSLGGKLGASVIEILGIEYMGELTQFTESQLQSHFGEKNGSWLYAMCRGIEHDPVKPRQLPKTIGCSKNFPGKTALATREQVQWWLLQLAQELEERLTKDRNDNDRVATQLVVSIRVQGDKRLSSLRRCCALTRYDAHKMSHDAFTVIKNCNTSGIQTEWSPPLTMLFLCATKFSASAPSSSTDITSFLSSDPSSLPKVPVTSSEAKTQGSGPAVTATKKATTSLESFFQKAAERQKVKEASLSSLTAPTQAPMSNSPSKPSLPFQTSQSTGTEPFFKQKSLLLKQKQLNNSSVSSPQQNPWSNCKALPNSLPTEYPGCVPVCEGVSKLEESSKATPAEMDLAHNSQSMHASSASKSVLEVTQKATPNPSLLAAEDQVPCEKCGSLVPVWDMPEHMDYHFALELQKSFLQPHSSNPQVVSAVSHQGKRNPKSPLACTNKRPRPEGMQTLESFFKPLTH
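Pol eta (10 nM) was preincubated with compounds for 15 min at room temperature, after which fluorescent replication substrate (50 nM final) was added to start the reaction. Fluorescence was read kinetically at 0 and 10 min.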
Hits are given with their value; ! = not confirmed by another sample; [ ] = another dose, or the depositor's remark. The call rests on the fitted dose curve; in most records, active means well fitted curve in the direction sought with a large enough effect; inconclusive means small, poorly fitted or top-dose-only effect, or another doubt; inactive means no such curve, though single readings can be large; an effect the other way counts as inactive or inconclusive.

How did O=C(O)CCCCCN1C(=O)/C(=C\c2ccncc2)SC1=S do in these assays?
FEN1 inh: inactive; Pol beta inh: inactive; Pol iota inh: inconclusive; Pol kappa inh: inactive; WRN inhibitor: inactive; POLH inh: inactive

Results for O=C(C[n+]1cccc(Br)c1)c1ccc2ccccc2c1 ?
FEN1 inh: inactive; Pol iota inh: inactive; Pol kappa inh: inactive

Results for COc1ccc(N(CC(=O)NCc2ccco2)S(=O)(=O)c2ccc(OC)c(OC)c2)cc1 ?
FEN1 inh: inactive; Pol beta inh: inactive; Pol iota inh: inactive; Pol kappa inh: inactive; WRN inhibitor: inactive; POLH inh: inactive

How did CCOC(=O)c1ccccc1OCc1cc(C2Nc3ccccc3C(=O)N2c2cccc3ccccc23)ccc1OC (configuration not stated) do in these assays?
FEN1 inh: inactive; Pol iota inh: inactive; Pol kappa inh: inactive

Results for CCOC(=O)C1=C(Cc2ccc(Cl)cc2)C(=O)c2ccccc2C1=O ?
FEN1 inh: inconclusive; Pol beta inh: inactive; Pol iota inh: 14µM; Pol kappa inh: inactive; WRN inhibitor: 35µM; POLH inh: inactive

Results for CCOc1ccc2nc(SCC(=O)c3ccc(O)cc3O)sc2c1 ?
FEN1 inh: inactive; Pol beta inh: 35.5µM; Pol iota inh: inconclusive; Pol kappa inh: inconclusive; WRN inhibitor: inactive; POLH inh: inconclusive

What do the screens show for `c1ccc2c(c1)OCC(c1nn3c(Cn4nnc5ccccc54)nnc3s1)O2` (configuration not stated)?
FEN1 inh: inactive; Pol beta inh: inconclusive; Pol iota inh: 50µM; Pol kappa inh: inconclusive; WRN inhibitor: inactive; POLH inh: inconclusive

What do the screens show for `NCC(=O)N[C@@H](CCCN=C(N)N)C(=O)NCC(=O)N[C@@H](CC(=O)O)C(=O)N[C@@H](CO)C(=O)O`?
Pol kappa inh: inactive

What do the screens show for `CCCN1CNc2c(c(=O)[nH]c(=S)n2CCc2cccc(OC)c2OC)C1`?
FEN1 inh: inactive; Pol iota inh: inactive; Pol kappa inh: inactive

Results for CC(=O)N(C)c1ccc(/C=C2\C=Cc3ccccc32)cc1 ?
FEN1 inh: inactive; Pol iota inh: inactive; Pol kappa inh: inactive

How did C#CCOCCOCCOCCNc1nc(N2CCN(C(=O)CCCCCCCCCCNC(=O)[C@@H](CCC(=O)O)n3cc(CCCCCN)nn3)CC2)nc(N2CCN(C(=O)CCCCCCCCCCNC(=O)[C@H](CO)n3cc(CCCCCN)nn3)CC2)n1 do in these assays?
FEN1 inh: inactive; Pol iota inh: inactive; Pol kappa inh: inactive; WRN inhibitor: inactive; POLH inh: inactive

What do the screens show for `Cc1cc(C)cc(N2C(=O)C=CC2=O)c1`?
FEN1 inh: inactive; Pol iota inh: inactive; Pol kappa inh: inactive; WRN inhibitor: 20µM; POLH inh: inactive

Results for Cc1ccc(C(=O)N/N=C\C2CC=CCC2)cc1[N+](=O)[O-] (configuration not stated) ?
FEN1 inh: inactive; Pol beta inh: inactive; Pol iota inh: inactive; Pol kappa inh: inactive; WRN inhibitor: inactive; POLH inh: 89µM

What do the screens show for `C(=C\c1ccnc2ccccc12)/c1ccc(N2CCOCC2)cc1`?
FEN1 inh: 45µM; Pol iota inh: inconclusive; Pol kappa inh: inconclusive

What do the screens show for `Cc1nn2c(=O)cc(COC(=O)c3ccccc3NC(=O)C(C)C)nc2s1`?
FEN1 inh: inactive; Pol beta inh: inactive; Pol iota inh: inactive; Pol kappa inh: inactive; POLH inh: 79µM

How did CCN(CC)C(=O)CSc1nc2ccc(NC(=O)CSc3nccn3C)cc2s1 do in these assays?
FEN1 inh: inactive; Pol beta inh: 5.6µM; Pol iota inh: 25µM; Pol kappa inh: inactive; WRN inhibitor: inactive; POLH inh: inactive

What do the screens show for `CCCCC/C=C\C/C=C\C/C=C\C/C=C\CCCCCC(=O)O`?
Pol kappa inh: inactive[19.4 µM]

How did Cc1csc(N2CCN(c3cc4nc(-c5ccncc5)[nH]c4cc3Cl)CC2)n1 do in these assays?
FEN1 inh: inactive; Pol beta inh: 35µM; Pol iota inh: inconclusive; Pol kappa inh: inactive; WRN inhibitor: inactive; POLH inh: inactive

How did O=c1cc(-c2cccnc2)oc2c1ccc1ccccc12 do in these assays?
FEN1 inh: 40µM; Pol beta inh: inactive; Pol iota inh: inactive; Pol kappa inh: inactive; WRN inhibitor: inactive[11.6 µM]; POLH inh: inactive

What do the screens show for `COc1ccc(CCN2C(=O)CC(C(N)=O)SC2=Nc2ccccc2)cc1` (configuration not stated)?
FEN1 inh: inactive; Pol beta inh: inconclusive; Pol iota inh: 79µM; Pol kappa inh: inactive; WRN inhibitor: inactive; POLH inh: inconclusive

Results for O=C(O)c1cc(-c2ccco2)nc2ccc(Br)cc12 ?
FEN1 inh: 12.6µM!; Pol beta inh: 3.16µM!; Pol iota inh: 2.82µM!; Pol kappa inh: 7.08µM!; WRN inhibitor: 10µM!; POLH inh: 2.51µM!

Results for Oc1nc(Nc2ccc(F)cc2)sc1/C=C1\C=Nc2ccccc21 ?
FEN1 inh: inactive; Pol beta inh: inactive; Pol iota inh: inactive; Pol kappa inh: inactive; WRN inhibitor: inactive; POLH inh: inactive

Results for Cc1occc1C(=O)NCc1ccccc1 ?
FEN1 inh: inactive; Pol beta inh: inactive; Pol iota inh: inactive; Pol kappa inh: inactive; WRN inhibitor: inactive; POLH inh: inactive

Results for O=C(N/N=C/c1cccnc1)c1cccc(NC(=O)c2ccc(Cl)cc2)c1 ?
FEN1 inh: inactive; Pol beta inh: 40µM; Pol iota inh: inconclusive; Pol kappa inh: inactive; WRN inhibitor: inconclusive; POLH inh: inconclusive

How did Cc1cc(Cl)ccc1NNC(N)=S do in these assays?
FEN1 inh: inactive; Pol beta inh: inactive; Pol iota inh: 14.1µM; Pol kappa inh: inactive; WRN inhibitor: inactive[11.6 µM]; POLH inh: inactive

What do the screens show for `Cc1ccc(SCC(=O)Nc2ccc(-c3nnc(-c4ccco4)o3)cc2)cc1`?
FEN1 inh: inactive; Pol beta inh: 50µM; Pol iota inh: inactive; Pol kappa inh: inconclusive; WRN inhibitor: inactive; POLH inh: inconclusive

From PubChem
